Hit rate of the full screen: of about 200,000 compounds, about 3,000 (1.5%) were called active. Shown is part of a subset that was picked to be rich in actives. Unmarked numbers belong to inactive results.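 Rule for the calls: active = inhibition above about 50% when tested at 10 µM (limit read from the data); inactive = the rest.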
These compounds were tested against Luciferin 4-monooxygenase (Photinus pyralis) (UniProt P08659) (assay: inhibition of purified FLuc reporter enzyme – biochemical, luminescence, ATPLite, artefact control for luciferase-based inhibitor screens, primary screen (AID 1006)). Conditions: ATPLite firefly luciferase biochemical luminescence, 10 min; at 10 µM; active compounds read high.
Luciferin 4-monooxygenase (Photinus pyralis), sequence (P08659 whole entry, looked up): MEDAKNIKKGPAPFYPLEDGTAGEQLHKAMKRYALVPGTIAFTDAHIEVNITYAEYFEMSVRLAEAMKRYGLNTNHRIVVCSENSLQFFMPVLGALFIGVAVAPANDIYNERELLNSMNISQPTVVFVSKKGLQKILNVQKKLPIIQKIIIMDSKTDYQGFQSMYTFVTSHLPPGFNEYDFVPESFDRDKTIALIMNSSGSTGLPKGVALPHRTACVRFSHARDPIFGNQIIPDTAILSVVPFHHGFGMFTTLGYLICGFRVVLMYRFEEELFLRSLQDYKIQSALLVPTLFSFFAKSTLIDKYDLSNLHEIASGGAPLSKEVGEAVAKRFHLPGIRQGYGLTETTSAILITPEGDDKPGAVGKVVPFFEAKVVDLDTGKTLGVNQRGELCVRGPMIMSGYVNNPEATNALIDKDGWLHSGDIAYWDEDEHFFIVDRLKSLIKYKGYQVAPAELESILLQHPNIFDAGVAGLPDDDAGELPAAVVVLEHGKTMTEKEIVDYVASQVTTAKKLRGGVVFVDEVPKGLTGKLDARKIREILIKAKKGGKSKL
With `Cc1nc2ccc(N3CCN(C)CC3)cc2nc1C` the inhibition was 15.6%. Compound `CN1CCN(c2cc(N3CCNCC3)ccc2[N+](=O)[O-])CC1` has an inhibition of 5.2%. With `COc1cccc(-c2nc3ccc(N4CCN(C)CC4)cc3[nH]2)c1` the inhibition was 95.8% (active). Compound `Cc1ccnc(-n2c(C)cc(/C=C3\C(=O)NC(=S)N(C)C3=O)c2C)c1` has an inhibition of 5.2%. `Cc1nn(Cc2ccccc2Cl)c(Cl)c1C(=O)OC(C(=O)NC(N)=O)C(C)C` (stereo not given) gave an inhibition of -7%.

Reference: PubChem BioAssay AID1006 (Sanford-Burnham Center for Chemical Genomics, 2008)
